37 compounds from PubChem BioAssay (NCATS) can be followed below.

Structures are written as SMILES. Results filed as inconclusive are left out. A number with no mark means an inactive call. Calls come from the whole dose curve; as a rule, active = well fitted inhibition curve with a large enough effect; inconclusive = small, poorly fitted or top-dose-only effect, or effect the other way; inactive = flat fitted curve, though single readings scatter.
% is set by controls: 0 for no effect and ±100 for the full control effect.

For this test, the target named is ATP-dependent 6-phosphofructokinase (Trypanosoma brucei brucei) (UniProt O15648). The test is described as follows: qHTS Assay to Find Inhibitors of T. brucei phosphofructokinase: hit validation (AID 492961). Particulars: T. brucei PFK, ADP-Glo luminescence; series mostly up to 51.4 µM; activity change, negative = inhibition: at the top concentration. A digest of the protocol: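 Luminescence from ADP-Glo reports ADP generated as T. brucei PFK (1.25 nM) phosphorylates 0.5 mM fructose-6-phosphate using 0.1 mM ATP. Reactions ran 45 min at room temperature, pH 8.0.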
Sequence of ATP-dependent 6-phosphofructokinase (Trypanosoma brucei brucei) (O15648 whole entry, looked up): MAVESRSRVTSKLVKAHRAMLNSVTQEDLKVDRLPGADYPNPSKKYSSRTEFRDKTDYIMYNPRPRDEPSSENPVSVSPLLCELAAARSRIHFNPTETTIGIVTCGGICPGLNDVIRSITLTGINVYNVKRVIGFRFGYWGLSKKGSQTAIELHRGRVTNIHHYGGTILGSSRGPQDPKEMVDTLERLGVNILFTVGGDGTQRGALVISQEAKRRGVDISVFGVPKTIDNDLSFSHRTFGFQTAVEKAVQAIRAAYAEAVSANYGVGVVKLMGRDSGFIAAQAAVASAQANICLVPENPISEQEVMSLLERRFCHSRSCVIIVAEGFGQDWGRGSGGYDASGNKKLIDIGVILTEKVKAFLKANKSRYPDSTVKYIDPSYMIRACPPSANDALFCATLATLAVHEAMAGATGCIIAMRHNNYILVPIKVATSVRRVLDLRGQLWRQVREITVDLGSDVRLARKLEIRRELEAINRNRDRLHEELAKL
Turning to `Cn1c(=O)c2[nH]c(Br)nc2n(C)c1=O`, the “activity change, negative = inhibition” value was 0%.
Consider `N#CCC(=O)NN`, for which the “activity change, negative = inhibition” value is 9.74%.
Then `C[N+]1(C)CCC(=C(c2ccccc2)c2ccccc2)CC1`, with -0.963% [at 24.3 µM]; and `N=C(N)N1CCc2ccccc2C1`, with -5.37%.
On to `CN1CCN(C2=Nc3cc(F)ccc3Cc3ccccc32)CC1`, for which the “activity change, negative = inhibition” value was 1.53%.
For the compound `NS(=O)(=O)c1cc(C(=O)O)cc(N2CCCC2)c1Oc1ccccc1`, the “activity change, negative = inhibition” value was -2.38% [at 24.3 µM].
As for `CC(=O)NO`, the “activity change, negative = inhibition” value is -3.76%.
For `CC1=C(C(=O)O)N2C(=O)[C@@H](NC(=O)[C@H](N)c3ccccc3)[C@H]2SC1`, the “activity change, negative = inhibition” value was 6.77%.
For `C=CCN1CCc2nc(N)sc2CC1`, the “activity change, negative = inhibition” value was -13.7%.
Take `O=S(c1cc(Cl)cc(Cl)c1O)c1cc(Cl)cc(Cl)c1O`: the “activity change, negative = inhibition” value is -13.7%.
Then `CC(=O)Nc1ccc(CC(=O)O)cc1`, with -14.9%; and `CCN(CC)CCOc1ccccc1C(=O)CCc1ccccc1`, with -3.17%.
For the compound `O=C(Oc1cccc2cccnc12)c1ccccc1`, the “activity change, negative = inhibition” value is 13.3%.
For the compound `CC(C)=CCOc1ccc(/C=C/C(=O)c2ccc(OCC=C(C)C)cc2OCC(=O)O)cc1`, the “activity change, negative = inhibition” value is -3.65%.
Consider `CN(C)CCN1C(=O)c2ccccc2N(C)c2ccccc21`, for which the “activity change, negative = inhibition” value is 13.8%.
`Cc1ccccc1OCC(O)CO` (configuration not stated): the “activity change, negative = inhibition” value is -8.98%.
Regarding `C[C@@H](O)[C@H]1C(=O)N2C(C(=O)O)=C(S[C@@H]3CN[C@H](CNS(N)(=O)=O)C3)[C@H](C)[C@H]12`, the “activity change, negative = inhibition” value is -7.61%.
On to `COc1cc([C@H]2Oc3cc([C@H]4Oc5cc(O)cc(O)c5C(=O)[C@@H]4O)ccc3O[C@@H]2CO)ccc1O`, for which the “activity change, negative = inhibition” value is 13.3%.
Then `O=C(NC1CCN(CCc2c[nH]c3ccccc23)CC1)c1ccccc1`, with -7.05%.
As for `C#C[C@]1(O)CC[C@H]2[C@@H]3CCC4=Cc5oncc5C[C@]4(C)[C@H]3CC[C@@]21C`, the “activity change, negative = inhibition” value was 5.94%.
With `CCOc1ccccc1OCCN[C@H](C)Cc1ccc(OC)c(S(N)(=O)=O)c1`, the “activity change, negative = inhibition” value was 3.14%.
`Nc1ccc(S(=O)(=O)NCc2ccccc2)cc1`: the “activity change, negative = inhibition” value is -4.84%.
Consider `CCC1Nc2cc(Cl)c(S(N)(=O)=O)cc2S(=O)(=O)N1` (configuration not stated), for which the “activity change, negative = inhibition” value was -8.55%.
For the compound `C/C=C/C=N/NC(=O)c1ccncc1`, the “activity change, negative = inhibition” value was -5.27%.
Then `NC(=O)C1(N2CCCCC2)CCN(CCCC(=O)c2ccc(F)cc2)CC1`, with -11.4%; and `CCCN(CCc1cccs1)[C@H]1CCc2c(O)cccc2C1`, with 1.04%; and `OC1C(O)C(O)C(O)C(O)C1O` (configuration not stated), with -0.435%.
As for `C#C[C@]1(O)CC[C@H]2[C@@H]3CCC4=CC(=O)CC[C@@H]4[C@H]3CC[C@@]21CC`, the “activity change, negative = inhibition” value is -5.09%.
Regarding `O=C1C(O)=C(O)C(=O)C(O)=C1O`, the “activity change, negative = inhibition” value was -11%.
`CC(=O)O[C@H]1C[C@@H]2CC[C@@H]3[C@H](CC[C@@]4(C)[C@H]3C[C@H]([N+]3(C)CCCCC3)[C@@H]4OC(C)=O)[C@@]2(C)C[C@@H]1N1CCCCC1`: the “activity change, negative = inhibition” value is -1.89%.
Next, `CC(C)Nc1cccnc1N1CCN(C(=O)c2cc3cc(NS(C)(=O)=O)ccc3[nH]2)CC1`: -6.98%.
For the compound `COc1cc(O)c(C(=O)c2ccccc2)cc1S(=O)(=O)O`, the “activity change, negative = inhibition” value was -7.68%.
For `NC1CCN(c2nc3c(cc2F)c(=O)c(C(=O)O)cn3-c2ccc(F)cc2F)C1` (configuration not stated), the “activity change, negative = inhibition” value is 4.82%.
`OCc1ccccn1`: the “activity change, negative = inhibition” value was 11.4%.
Regarding `CNCCCCOc1ccccc1Cc1ccccc1`, the “activity change, negative = inhibition” value is 0.927%.
For the compound `O=[N+]([O-])c1cccc(S(=O)(=O)NCCNS(=O)(=O)c2cccc([N+](=O)[O-])c2)c1`, the “activity change, negative = inhibition” value is 4.87%.
On to `c1ccc(-c2nc[nH]c2-c2ccccc2)cc1`, for which the “activity change, negative = inhibition” value is -4.74%.
